Results on 17 molecules are retold here after the supplement of paper PMC6522484.

For experiment [1], the system named is DLD1. Kind of experiment: cell viability (CellTiter-Glo) relative to plate median (fraction of plate median); higher = more viable cells. The following applies: 5 µM; treatment time 24 h; reporter: 7TFP. An outline of the steps: (§1)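 Library compounds were added at a final concentration of 5 µM for 24 h to colorectal cancer cells stably transduced with a lentiviral TCF/Wnt firefly luciferase reporter. Reported values are firefly luciferase or CellTiterGlo luminescence, normalised per well to the plate median. Each value averages two independent replicates.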

A further experiment concerns HCT116. The experiment is described as above. The following applies: 5 µM; treatment time 24 h; reporter: TCF4/Wnt. The method in brief:
as §1

In experiment [2] the test system is SW480. The description is as above. The following applies: 5 µM; treatment time 24 h; reporter: 7TFP. The method in brief: as §1
The test system of experiment [3] is DLD1. The experiment in a line: TCF/Wnt firefly luciferase reporter signal relative to plate median (fraction of plate median); higher = higher Wnt reporter signal. The following applies: 5 µM; treatment time 24 h; reporter: 7TFP. An outline of the steps:
as §1

For experiment [4], the system named is SW480. The experiment is described as above. The settings on record: 5 µM; treatment time 24 h; reporter: 7TFP. An outline of the steps: as §1

± gives the standard deviation of the averaged measurements.

Turning to `NCCc1c[nH]cn1`, the cell viability in the experiment with DLD1 [1] worked out at 1.06 ± 0.028; in the experiment with HCT116, 1.02 ± 0.021; with SW480 [2], 1.04 ± 0.062. Also, the “TCF/Wnt firefly luciferase reporter signal” value in the experiment with DLD1 [3] was found to be 1.12; with SW480 [4] it was 1.06 ± 0.014.
Turning to `O=C1c2ccc(O)c(O)c2C(=O)c2c(O)ccc(O)c21`, the cell viability in the experiment with DLD1 [1] worked out at 0.966 ± 0.048; in the experiment on HCT116, 0.877 ± 0.023; in the experiment with SW480 [2] it was 0.964 ± 0.03. For the same molecule, the “TCF/Wnt firefly luciferase reporter signal” value in the experiment with DLD1 [3] turned out to be 1.09 ± 0.092; with SW480 [4] it was 1.1 ± 0.085.
With `CC(Cc1cccc(C(F)(F)F)c1)NCCOC(=O)c1ccccc1` (stereo not given), the cell viability in the experiment with DLD1 [1] was 0.984 ± 0.023; in the experiment on HCT116 it was 0.993 ± 0.011; with SW480 [2] it was 0.955 ± 0.032. For the same molecule, the “TCF/Wnt firefly luciferase reporter signal” value in the experiment on DLD1 [3] amounted to 1.22 ± 0.057; with SW480 [4], 1.14 ± 0.021.
For the molecule `O=C(O)c1cc(O)c2c(c1)C(=O)c1cc(O)cc(O)c1C2=O`, the cell viability in the experiment on DLD1 [1] turned out to be 0.873 ± 0.11; in the experiment with HCT116, 0.866 ± 0.057; in the experiment with SW480 [2], 0.991 ± 0.013. Further, the entries for the “TCF/Wnt firefly luciferase reporter signal” value in the experiment with DLD1 [3] and in the experiment with SW480 [4] were 0.926 ± 0.22 and 1.12 ± 0.11, respectively.
The corresponding values for `CC(=O)O[C@]1(C(C)=O)CC[C@H]2[C@@H]3C[C@H](C)C4=CC(=O)CC[C@]4(C)[C@H]3CC[C@@]21C` are 1.03 ± 0.014, 0.989 ± 0.0099, 0.96 ± 0.018, 0.971 ± 0.18 and 1 ± 0.035.
Take `COc1ccc(-c2cc(=O)c3c(O)cc(O[C@@H]4O[C@H](CO[C@@H]5O[C@@H](C)[C@H](O)[C@@H](O)[C@H]5O)[C@@H](O)[C@H](O)[C@H]4O)cc3o2)cc1O`: the cell viability is 0.999 ± 0.03 in the experiment on DLD1 [1], 1.06 ± 0.12 in the experiment on HCT116 and 0.96 ± 0.013 in the experiment with SW480 [2]. Besides, the “TCF/Wnt firefly luciferase reporter signal” value amounted to 1.06 ± 0.13 with DLD1 [3] and 1.04 ± 0.021 in the experiment with SW480 [4].
`COc1ccc2[nH]cc(CCNC(C)=O)c2c1`: the cell viability in the experiment on DLD1 [1] stood at 0.961 ± 0.0071; in the experiment with HCT116, 1.11 ± 0.05; in the experiment with SW480 [2], 0.974 ± 0.052. For the same molecule, the “TCF/Wnt firefly luciferase reporter signal” value in the experiment on DLD1 [3] came to 0.967 ± 0.046; with SW480 [4], 0.983 ± 0.095.
The corresponding values for `CC(=O)OC[C@H]1O[C@@H](Oc2cc(OC(C)=O)c3c(=O)cc(-c4ccc(OC(C)=O)cc4)oc3c2)[C@H](OC(C)=O)[C@@H](OC(C)=O)[C@@H]1OC(C)=O` are 1.02 ± 0.021, 1.11, 0.992 ± 0.054, 1.07 ± 0.13 and 0.938 ± 0.036.
The corresponding values for `NC[C@H]1CC[C@H](C(=O)O)CC1` are 0.995 ± 0.022, 1.025 ± 0.0071, 1.02 ± 0.014, 0.927 ± 0.1 and 0.981 ± 0.028.
Turning to `CN1CC(=O)N2[C@H](c3ccc4c(c3)OCO4)c3[nH]c4ccccc4c3C[C@@H]2C1=O`, the cell viability in the experiment with DLD1 [1] is 0.995 ± 0.079; in the experiment with HCT116 it was 1.08 ± 0.028; in the experiment with SW480 [2] it was 0.995 ± 0.021. Also, the results for the “TCF/Wnt firefly luciferase reporter signal” value in the experiment on DLD1 [3] and in the experiment with SW480 [4] were 0.973 ± 0.081 and 0.941 ± 0.098, respectively.
The corresponding values for `CC[C@H](C)C(=O)O[C@H]1C[C@@H](C)C=C2C=C[C@H](C)[C@H](CC[C@@H]3C[C@@H](O)CC(=O)O3)[C@H]21` are 1.02 ± 0.086, 1.06 ± 0.028, 1.035 ± 0.0071, 1.02 ± 0.079 and 1.07 ± 0.021.
Regarding `CC(=O)O[C@@H]1CC2C(C)(C)C(=O)CC[C@]2(C)C2CC[C@]3(C)C(=CC(=O)O[C@H]3c3ccoc3)[C@@]21C` (stereo not given in full), the values for the cell viability with DLD1 [1], in the experiment on HCT116 and in the experiment with SW480 [2] were 1.05 ± 0.12, 1.06 ± 0.17 and 1.07 ± 0.092, respectively. Besides, the “TCF/Wnt firefly luciferase reporter signal” value with DLD1 [3] stood at 1.06 ± 0.11; in the experiment with SW480 [4], 0.949 ± 0.087.
Consider `C=C1C2CC[C@@]3(C)[C@H](c4ccoc4)OC(=O)C[C@]13O[C@H]1CC(=O)C(C)(C)[C@H](C(O)C(=O)OC)[C@@]21C` (stereo not given in full), for which the cell viability in the experiment on DLD1 [1] is 0.97 ± 0.042; in the experiment with HCT116 it was 1.01 ± 0.087; in the experiment on SW480 [2], 0.991 ± 0.055. The “TCF/Wnt firefly luciferase reporter signal” value in the experiment on DLD1 [3] is 1.02 ± 0.11; in the experiment with SW480 [4] it was 1.02 ± 0.047.
As to `COc1cc(Cc2cnc(N)nc2N)cc(OC)c1OC`, the cell viability in the experiment with DLD1 [1] came out at 0.988 ± 0.013; with HCT116, 1 ± 0.15; in the experiment with SW480 [2], 0.991 ± 0.013. Besides, the figures for the “TCF/Wnt firefly luciferase reporter signal” value with DLD1 [3] and in the experiment with SW480 [4] were 1 ± 0.057 and 0.831 ± 0.17, respectively.
For `CC(=O)/N=c1/sc(S(N)(=O)=O)nn1C`, the cell viability was found to be 0.987 ± 0.047 with DLD1 [1], 0.909 ± 0.13 in the experiment on HCT116 and 1.01 ± 0.053 in the experiment on SW480 [2]. The “TCF/Wnt firefly luciferase reporter signal” value is 0.865 ± 0.1 in the experiment on DLD1 [3] and 1.08 ± 0.099 with SW480 [4].
As for `COc1cc(OC)c2c(=O)c(-c3ccc4c(c3)OCO4)coc2c1`, the cell viability was 0.9395 ± 0.00071 with DLD1 [1], 1 ± 0.16 in the experiment on HCT116 and 0.9755 ± 0.005 in the experiment on SW480 [2]. For the same molecule, the “TCF/Wnt firefly luciferase reporter signal” value in the experiment with DLD1 [3] was determined as 1.02 ± 0.066; with SW480 [4], 1.02 ± 0.028.
The corresponding values for `CN1CCCC(n2nc(Cc3ccc(Cl)cc3)c3ccccc3c2=O)CC1` (stereo not given) are 1.01 ± 0.021, 1.015 ± 0.0071, 1.045 ± 0.0071, 1.17 ± 0.17 and 1.06 ± 0.057.
